The text below walks through data of PubChem BioAssay (Tox21).

Inconclusive results are not listed. A call without a number means that no potency is given here. Activity calls are given as the source filed them. Calls come from the whole dose curve; as a rule, active = well fitted inhibition curve with a large enough effect in the signal ratio in the repeat runs (not every such curve was filed as active); inconclusive = weak or mixed curves, or effect the other way; inactive = no such curve, though single readings can be large or run the other way; the % refers to the signal ratio.
Potency is the fitted concentration of half-maximal effect.

Estrogen receptor beta (Homo sapiens), sequence (Q92731 whole entry, looked up): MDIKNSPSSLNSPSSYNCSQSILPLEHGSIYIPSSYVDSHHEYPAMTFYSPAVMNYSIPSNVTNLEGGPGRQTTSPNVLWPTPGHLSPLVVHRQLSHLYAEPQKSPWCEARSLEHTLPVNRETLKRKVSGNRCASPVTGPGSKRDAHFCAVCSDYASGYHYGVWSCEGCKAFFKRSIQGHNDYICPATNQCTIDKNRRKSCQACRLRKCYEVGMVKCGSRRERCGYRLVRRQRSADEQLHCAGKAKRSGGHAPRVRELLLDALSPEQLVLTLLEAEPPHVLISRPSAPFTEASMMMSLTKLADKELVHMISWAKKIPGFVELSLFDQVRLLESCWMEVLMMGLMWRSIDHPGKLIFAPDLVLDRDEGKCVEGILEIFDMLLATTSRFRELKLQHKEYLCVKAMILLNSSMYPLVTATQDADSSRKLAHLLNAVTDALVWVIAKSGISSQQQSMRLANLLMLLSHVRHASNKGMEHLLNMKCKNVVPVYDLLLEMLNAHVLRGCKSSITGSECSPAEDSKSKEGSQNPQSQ

This experiment has as its target Estrogen receptor beta (Homo sapiens) (UniProt Q92731). As to the kind of experiment: qHTS assay to identify small molecule antagonists of the estrogen receptor beta (ER-beta) signaling pathway (AID 1259378). As to conditions: ER-beta-UAS-bla HEK293T, beta-lactamase FRET ratio, 16 h; series mostly up to 92.4 µM. From the text: National Center for Advancing Translational Sciences [NCATS]
NIH Chemical Genomics Center [NCGC]
U.S. Environmental Protection Agency [EPA]
National Institutes of Environmental Health Sciences [NIEHS]
National Toxicology Program [NTP]
U.S. Food and Drug Administration [FDA]
Estrogen receptor (ER), a nuclear hormone receptor, plays an important role in development, metabolic homeostasis and reproduction. Two subtypes of ER, ER-alpha and ER-beta, have similar expression patterns with some uniqueness in both types. Endocrine disrupting chemicals (EDCs) and their interactions with steroid hormone receptors like ER causes disruption of normal endocrine function. To identify the compounds that inhibit ER signaling, an ER-beta-UAS-bla GripTite cell line (Life Technologies, Madison, WI, USA) containing a beta-lactamase reporter gene under the control of an UAS response element was used to screen Tox21 10K compound library.
Tox21 Assay Protocol Summary:
ER-beta-UAS-bla HEK293T cells were dispensed at 2,000 cells/4 uL of assay medium containing 2% charcoal stripped FBS per well into black wall/clear-bottom 1536-well plates using a Multidrop Combi (ThermoFisher Scientific, Waltham, MA) dispenser. After the assay plates were incubated at a 37C and 5% CO2 for 6 hr, 23 nL of compounds dissolved in DMSO, positive controls or DMSO only was transferred to the assay plate by a Pintool station (Kalypsys, San Diego, CA), followed by addition of 1 uL (1nM as final concentration) of 17-beta-estradiol (E2) in assay medium using a BioRAPTR FRD (Flying Reagent Dispenser, Aurora Discovery, San Diego, CA). The plates were incubated at 37C and 5% CO2 for 16 hr. Then 1 uL of LiveBLAzerTM B/G FRET substrate was added using a Flying Reagent Dispenser, the plates were incubated at room temperature for 2 hours, and fluorescence intensity was measured by an Envision plate reader (PerkinElmer, Shelton, CT).
(Quantitative high-throughput screening tests each substance at several concentrations.)
Turning to `NC(=O)C1(N2CCCCC2)CCN(CCCN2c3ccccc3CCc3ccc(Cl)cc32)CC1`, the Potency was 11.9 µM (active).
Under `Clc1ccc(C(Cn2ccnc2)OCc2ccc(Sc3ccccc3)cc2)c(Cl)c1` (stereo not given) stands “inactive”; under `COc1cc(-c2ccc(N=C=O)c(OC)c2)ccc1N=C=O`, “inactive”.
To `O=CC=C(c1ccccc1)c1ccccc1` belongs 7.76 µM (active).
Under `CCC(N)(CO)CO` stands “inactive”.
For the molecule `Fc1ccc(C(c2ccc(F)cc2)N2CCN(C/C=C/c3ccccc3)CC2)cc1`, the Potency was 16.8 µM (active).
To `CN(C)C(=O)C1(N2CCCCC2)CCN(CC[C@@]2(c3ccc(Cl)c(Cl)c3)CN(C(=O)c3ccccc3)CCO2)CC1` belongs 16.1 µM (active); to `CCOC(=O)O[C@]1(C(=O)OCCl)CC[C@H]2[C@@H]3CCC4=CC(=O)C=C[C@]4(C)[C@H]3[C@@H](O)C[C@@]21C`, “inactive”.
In the case of `C=C(C)C(=O)OCC[N+](C)(C)C`, the Potency entry was “inactive”.
Regarding `CC(C)(C)C(=O)OCOC(=O)C1N2C(=O)CC2S(=O)(=O)C1(C)C` (stereo not given), the Potency is 10.6 µM (active).
To `C/C=C(\C)C(=O)OCc1ccccc1` belongs “inactive”; to `Cc1ccc(-n2nc(C(C)(C)C)cc2NC(=O)Nc2ccc(OCCN3CCOCC3)c3ccccc23)cc1`, 26.6 µM (active); to `CCCCCCCC/C=C/CCCCCCCC1=NCCN1CCO`, 54.5 µM (active).
Consider `O=C1C=CC(=O)N1`, for which the Potency was 28 µM (active).
Regarding `C[C@]12CCC(=O)C=C1CC[C@@H]1[C@@H]2[C@@H](O)C[C@@]2(C)[C@H]1CC[C@]2(O)C(=O)COC(=O)CCC(=O)O`, the Potency entry was “inactive”.
Regarding `Cc1cc2c(cc1C(F)(F)F)N(C(=O)Nc1ccc(Oc3cccnc3C)nc1)CC2`, the Potency is 19.6 µM (active).
As for `O=[N+]([O-])c1ccccc1Nc1ccccc1`, the Potency entry was “inactive”.
In the case of `Cn1cc(C(=O)[C@@H]2CCc3nc[nH]c3C2)c2ccccc21`, the Potency entry is “inactive”.
To `O=c1cccccc1O` belongs “inactive”; to `O=C(NOCC1CC1)c1ccc(F)c(F)c1Nc1ccc(I)cc1Cl`, 8.41 µM (active); to `CC(C)c1ccc2c(c1)CC[C@H]1[C@](C)(CN)CCC[C@]21C`, 61.1 µM (active).
To `C/C(=C(/OCCOc1ccc(Cl)cc1)c1ccc(Cl)cc1Cl)n1ccnc1` belongs 13.3 µM (active); to `Clc1ccccc1C(c1ccccc1)(c1ccccc1)n1ccnc1`, 8.41 µM (active); to `O=C(O)c1c(Cl)cccc1Cl`, “inactive”.
Regarding `NC(=O)NS(=O)(=O)c1ccc(N)cc1`, the Potency entry is “inactive”.
`Clc1ccc2nsnc2c1NC1=NCCN1`: the Potency result is “inactive”.
Under `O=c1c(-c2ccccc2)c1-c1ccccc1` stands 10.6 µM (active); under `O=C(N/N=C/c1ccccc1O)c1ccncc1`, 2.11 µM (active).
Under `NNc1nc(-c2ccc([N+](=O)[O-])cc2)cs1` stands “inactive”.
Turning to `CCCCN(CCCC)C(=O)N(CCCC)CCCC`, the Potency result is “inactive”.
To `CCCCCOC(=O)CCCC` belongs “inactive”.
To `C[C@H]1[C@H]2CC[C@H]3[C@@H]4CC=C5C[C@@H](N(C)C)CC[C@]5(C)[C@H]4CC[C@]23CN1C` belongs “inactive”; to `Oc1cccc(-c2c3nc(c(-c4cccc(O)c4)c4ccc([nH]4)c(-c4cccc(O)c4)c4nc(c(-c5cccc(O)c5)c5ccc2[nH]5)CC4)C=C3)c1`, 26.6 µM (active).
For the molecule `CC(=O)SC[C@@H](Cc1ccccc1)C(=O)NCC(=O)OCc1ccccc1`, the Potency entry was “inactive”.
For the molecule `COCCCC/C(=N\OCCN)c1ccc(C(F)(F)F)cc1`, the Potency was 29.8 µM (active).
To `C[C@@H](NCCCc1cccc(C(F)(F)F)c1)c1cccc2ccccc12` belongs 10.6 µM (active).
To `CCCCCCCC(=O)[O-].CCCCCCCC(=O)[O-].[Zn+2]` belongs “inactive”; to `CCCC(C)c1ccccc1O` (stereo not given), “inactive”.
In the case of `Oc1ccc(Cl)cc1Sc1cc(Cl)ccc1O`, the Potency was 18.8 µM (active).
For the molecule `Cc1cc(O)c(Cl)c(C)c1Cl`, the Potency entry was “inactive”.
